Compounds with a hit are over-represented: about 7.9% of the library has one in this group of screens.
Lassa entry inh – qHTS for Inhibitors of binding or entry into cells for Lassa Virus; Lassa virus pseudotype entry inhibition, cell reporter; Potency, µM (titrated, usually from 37.9 µM), inactives show at the top dose activity change, negative = inhibition, usual class: inhibitors; 1.2% of 300,000 active; calls by dose curve; tested in HEK293 cells; note: potency is the fitted concentration of half-maximal effect; nearly all actives have a fitted effect of over 50% in size
Marburg entry inh – qHTS for inhibitors of binding or entry into cells for Marburg Virus. Potency, µM (titrated, usually from 37.8 µM), for inactives: top-dose activity change, negative = inhibition, hits mostly inhibitors. AID 540276, 2011. Marburg virus pseudotyped entry inhibition, cell reporter. 1.8% of 300,000 active; calls by dose curve; tested in HEK293 cells; note: potency is the fitted concentration of half-maximal effect
FMDV inh – High Throughput Screening for Foot and Mouth Disease Virus Antivirals | AID 1159524, 2015 | 1.2% of 410,000 active | Potency, µM (top dose mostly 57.9 µM), inactives show top-dose activity change, negative = inhibition, actives largely listed as inhibitors | FMDV antiviral cell-based qHTS; calls by dose curve; tested in HEK293T cells; note: read-out not given here; potency is the fitted concentration of half-maximal effect; nearly all actives have a fitted effect of over 45% in size
HCV inh – qHTS Assay for Inhibitors of Hepatitis C Virus (HCV); Huh7.5.1 HCVcc-Cre infection, luciferase reporter, 44 h; Potency, µM (top dose mostly 41.8 µM), for the others: at the top dose activity change, negative = inhibition, hits mostly inhibitors; 3.4% of 340,000 active; active = well fitted inhibition curve with a large enough effect; inconclusive = small, poorly fitted or top-dose-only effect, or another doubt; inactive = no such curve, though single readings can be large or run the other way; note: potency is the fitted concentration of half-maximal effect
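A cell-based infection assay in which seeded cells (1,000 per well) receive test compound after 4 h, are inoculated with HCVcc-Cre at approximately 0.5 moi, and are incubated 44 h before luminescence detection.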
HCMV antiviral – qHTS Assay for inhibitors of the human cytomegalovirus (HCMV). AID 1259415, 2018. 4.5% of 410,000 active. HFF cells, HCMV-luciferase reporter, 72 h; hits give low values. activity change, negative = inhibition, % at 57.5 µM; in the data active = activity change below about -60%; inconclusive = no clear call, values can overlap the other calls; inactive = above about -39%
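Two-dose cell screen: HFF monolayers treated with compounds and infected with luciferase-expressing HCMV at 1 PFU/cell, 72 h at 37C, then lysed for luciferase measurement.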
An asterisk follows results filed as active; ? = inconclusive; nt = not tested or not shown; [ ] = remark or other dose. % is set by controls: 0 for no effect and ±100 for the full control effect.

SMILES | Lassa entry inh | Marburg entry inh | FMDV inh | HCV inh | HCMV antiviral
COCCNC(=O)CN(C(=O)CCC(=O)Nc1ccccn1)c1ccc(C)cc1C | nt | nt | -10.2% | 7.1% | -2.6
Cc1cc(C)c2sc(N(CCCN(C)C)C(=O)c3ccc(S(=O)(=O)N4CCCc5ccccc54)cc3)nc2c1 | nt | nt | ? | ? | -60.6*
Clc1ccc(OCc2nc(-c3ccccn3)no2)c(Br)c1 | 9.2µM* | ? | -47.9% | ? | -60.6*
CC(=O)c1c(C)[nH]c(C(=O)Nc2cc(C)cc(C)c2)c1C | 6.6% | -2.2% | 47.9% | ? | nt
Cc1cc(NN=Cc2ccccn2)nc2c(C)cccc12 | nt | nt | nt | nt | -16.0
O=C1NC(=O)C2(CCCc3ccc(N(CCCl)CCCl)cc32)N1 (stereo not drawn) | ? | ? | -23.3% | ? | -80.6*
O=C(N/N=C/c1ccc(Br)s1)c1ccco1 | ? | ? | 30.3% | 4.7% | 50.9
Cc1cc(OCC(=O)Nc2c(C)n(C)n(-c3ccccc3)c2=O)c2c3c(c(=O)oc2c1)CCC3 | nt | -4.4% | nt | nt | nt
CCOC(=O)C1=C2C=C(OCC)C=CC2OC1c1ccccc1 (stereo not drawn) | nt | -25.2%[46.1 µM] | nt | nt | nt
O=C(/C=C/c1cn(-c2ccccc2)nc1-c1cccs1)NCCN1CCOCC1 | nt | nt | 3.7% | 14.1µM* | -7.3
Cc1ccccc1/C=C/c1cccc[n+]1C | nt | nt | -7.3% | 6.31µM* | ?
Cc1cccc(C)c1OCC(O)CN1CCc2ccccc2C1 (stereo not drawn) | -10.4% | ? | -2.3% | 12.6µM* | -3.2
COc1ccc(-c2n[nH]c(C)c2-c2ccc(Cl)cc2)c(O)c1OC | ? | -11.5% | 31.6µM* | 14.1µM* | ?
CCOc1cccc(/C=C(/C#N)c2nc3ccccc3[nH]2)c1OCC(=O)O | nt | nt | -11.7% | 5.4% | -101.3*
O=C1c2ccccc2C(O)(C2N=CC=N2)N1CCc1ccccc1 (stereo not drawn) | nt | 10.3% | nt | nt | nt
COc1ccc(/C=N/NC(=O)c2cc(OC)c(OC)c(OC)c2)cc1CN1CCc2cc(OC)c(OC)cc2C1C (stereo not drawn) | -20.1% | 14.1µM* | -8.0% | 2µM* | -18.3
CCOc1ccccc1CNC(=O)CN1C(=O)CCCc2ccccc21 | 7.5%[46.1 µM] | nt | -0.1% | nt | 0.0
Cc1ccc2oc(/N=C(\N)NC(=O)C3CC3)nc2c1 | nt | -1.9% | -21.9% | -27.3% | -5.0
O=C(Nc1cccc(C(=O)N2CCN(c3ccccc3F)CC2)c1)c1nsc2ccccc12 | 9.9%[46.1 µM] | nt | -14.2% | nt | 69.6
CCOC(=O)c1oc2ccc(Br)cc2c1COC(=O)C1=COCCO1 | 8.3% | -10.5%[46.1 µM] | -1.2% | 25.1µM* | -24.2
C(=N\NC1=Nc2cccc3cccc1c23)/c1ccccn1 | nt | nt | 8.6% | 2.82µM* | -79.9*
CC1(Oc2cccnc2Cl)CCN(Cc2ccc(OC(F)(F)F)cc2)C1 (stereo not drawn) | nt | nt | ? | nt | -13.6
C[n+]1ccccc1/C=C/c1c(F)cccc1F | ? | -10.9%[46.1 µM] | -6.4% | ? | ?
Fc1ccc(-c2csc3ncnc(N4CCN(c5ccccc5)CC4)c23)cc1 | ? | ? | -29.0% | -13.9% | -61.9*
CCOC(=O)C(C)Sc1nc2c([nH]c3ccccc32)c(=O)n1C (stereo not drawn) | ? | -26.0% | nt | 10µM* | 64.7
SMILES | Lassa entry inh | Marburg entry inh | FMDV inh | HCV inh | HCMV antiviral
Cc1ccc(Nc2ccc(S(=O)(=O)N3CCOCC3)cc2[N+](=O)[O-])cc1C | ? | ? | ? | 17.8µM* | -2.0
O=C(c1cn(-c2ccccc2)nc1-c1cccc(Br)c1)N1CCOCC1 | 1.2% | ? | 4.5% | ? | -63.4*
O=C([O-])c1ccccc1-[n+]1c(-c2ccccc2)cc(-c2ccccc2)cc1-c1ccccc1 | nt | nt | ? | -8.2% | ?
CCCCOC(=O)c1ccc(NC(=O)c2cnc3ccc(C)cn3c2=O)cc1 | nt | 6.9%[46.1 µM] | -1.5% | nt | 3.8
O=C(c1cn(-c2ccccc2)nc1-c1cccs1)N1CCOCC1 | -0.4% | 1.8% | 8.7% | -6.3% | -0.1
Cc1ccc(NC(=O)CSc2n[nH]c(C)c2[N+](=O)[O-])cc1C | 7.4% | 2.0% | -12.2% | 7.3% | -68.9*
O=C(Nc1ccc(S(=O)(=O)N(Cc2ccccc2)c2ccccc2)cc1)c1ccc([N+](=O)[O-])cc1 | 1.2%[46.1 µM] | -1.3%[46.1 µM] | ? | nt | 14.1
Cc1ccc2cc(F)c(F)c(F)c2n1 | nt | nt | -14.6% | nt | -2.5
NS(=O)(=O)c1ccc(CNC(=O)Cc2c(F)cccc2Cl)cc1 | -13.2%[46.1 µM] | 9.6%[46.1 µM] | 26.3% | 9.8% | -16.7
CC(=O)CSc1ccc(C(=O)O)cn1 | 0.4% | -10.4% | -9.5% | 2.0% | 11.9
